Test results: the supplement of paper PMC8728848
About 410 targets per protein were measured; listed, in parts, are those with the strongest signals and a random draw of the rest.

What was measured:
Assay in all cases: glycan array binding signal (z-score within array); higher = stronger binding
Settings in all cases: glycan notation: IUPAC condensed, linker removed; mutation: N288D, K313I
[1] = molecular target: Fuc(a1-2)Gal(b1-3)GlcNAc(b1-3)[Fuc(a1-2)Gal(b1-3)GlcNAc(b1-6)]GalNAc
Procedure, shortened: (§1)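 The Consortium for Functional Glycomics database supplied 3228 glycan arrays, of which those lacking an available protein sequence were dropped. The binding signal, a within-array Z-score, was averaged across arrays of the same protein sequence and across linkers. Negative scores can be read as non-binding.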

[2] = molecular target: Fuc(a1-2)Gal(b1-3)GlcNAc(b1-3)[Gal(b1-4)GlcNAc(b1-6)]Gal(b1-4)Glc
Procedure, shortened: as §1

[3] = molecular target: Fuc(a1-2)Gal(b1-4)Fuc(a1-3)]GlcNAc(b1-2)Man(a1-3)[Fuc(a1-2)Gal(b1-4)[Fuc(a1-3)]GlcNAc(b1-2)Man(a1-6)]Man(b1-4)GlcNAc(b1-4)GlcNAc
Procedure, shortened: as §1

[4] = molecular target: Fuc(a1-2)Gal(b1-4)GlcNAc(b1-2)Man(a1-3)[Fuc(a1-2)Gal(b1-4)GlcNAc(b1-2)Man(a1-6)]Man(b1-4)GlcNAc(b1-4)GlcNAc
Procedure, shortened: as §1

[5] = molecular target: Fuc(a1-2)Gal6S(b1-3)GlcNAc
Procedure, shortened: as §1

[6] = molecular target: Fuc(a1-2)[GalNAc(a1-3)]Gal(b1-3)GlcNAc(b1-6)GalNAc
Procedure, shortened: as §1

[7] = molecular target: Fuc(a1-2)[GalNAc(a1-3)]Gal(b1-4)GlcNAc
Procedure, shortened: as §1

[8] = molecular target: Fuc(a1-2)[GalNAc(a1-3)]Gal(b1-4)GlcNAc(b1-3)GalNAc
Procedure, shortened: as §1

[9] = molecular target: Fuc(a1-2)[GalNAc(a1-3)]Gal(b1-4)[Fuc(a1-3)]GlcNAc(b1-3)GalNAc
Procedure, shortened: as §1

[10] = molecular target: Fuc(a1-2)[GalNAc(a1-4)]Gal(b1-4)GlcNAc
Procedure, shortened: as §1

[11] = molecular target: Fuc(a1-3)[Gal3S(b1-4)]GlcNAc
Procedure, shortened: as §1

[12] = molecular target: Gal(a1-3)Gal(b1-3)GlcNAc(b1-6)GalNAc
Procedure, shortened: as §1

[13] = molecular target: Gal(a1-3)Gal(b1-3)[Fuc(a1-4)]GlcNAc(b1-2)Man(a1-3)[Gal(a1-3)Gal(b1-3)[Fuc(a1-4)]GlcNAc(b1-2)Man(a1-6)]Man(b1-4)GlcNAc(b1-4)GlcNAc
Procedure, shortened: as §1

[14] = molecular target: Gal(b1-3)GalNAc(a1-3)[Fuc(a1-2)]Gal(b1-4)Glc
Procedure, shortened: as §1

[15] = molecular target: Gal(b1-3)GlcNAc(b1-3)Gal(b1-4)GlcNAc(b1-2)[Gal(b1-3)GlcNAc(b1-3)Gal(b1-4)GlcNAc(b1-6)]Man(a1-6)[Gal(b1-3)GlcNAc(b1-3)Gal(b1-4)GlcNAc(b1-2)Man(a1-3)]Man(b1-4)GlcNAc(b1-4)[Fuc(a1-6)]GlcNAc
Procedure, shortened: as §1

[16] = molecular target: Gal(b1-3)GlcNAc(b1-3)Gal(b1-4)GlcNAc(b1-3)Gal(b1-4)GlcNAc(b1-2)[Gal(b1-3)GlcNAc(b1-3)Gal(b1-4)GlcNAc(b1-3)Gal(b1-4)GlcNAc(b1-6)]Man(a1-6)[Gal(b1-3)GlcNAc(b1-3)Gal(b1-4)GlcNAc(b1-3)Gal(b1-4)GlcNAc(b1-2)Man(a1-3)]Man(b1-4)GlcNAc(b1-4)[Fuc(a1-6)]GlcNAc
Procedure, shortened: as §1

[17] = molecular target: Gal(b1-3)[Neu5Ac(a2-6)]GalNAc
Procedure, shortened: as §1

[18] = molecular target: Gal(b1-4)GlcNAc(b1-2)Man(a1-3)[GlcNAc(b1-4)][Gal(b1-4)GlcNAc(b1-2)Man(a1-6)]Man(b1-4)GlcNAc(b1-4)GlcNAc
Procedure, shortened: as §1

[19] = molecular target: Gal(b1-4)GlcNAc(b1-2)[Gal(b1-4)GlcNAc(b1-4)]Man(a1-3)[Gal(b1-4)GlcNAc(b1-2)[Gal(b1-4)GlcNAc(b1-6)]Man(a1-6)]Man(b1-4)GlcNAc(b1-4)GlcNAc
Procedure, shortened: as §1

[20] = molecular target: Gal3S(b1-4)[Fuc(a1-3)]GlcNAc6S
Procedure, shortened: as §1

Gal3S4S(b1-4)GlcNAc = molecular target: Gal3S4S(b1-4)GlcNAc
Procedure, shortened: as §1

Gal3S6S(b1-4)GlcNAc = molecular target: Gal3S6S(b1-4)GlcNAc
Procedure, shortened: as §1

GalNAc(b1-3)Gal = molecular target: GalNAc(b1-3)Gal
Procedure, shortened: as §1

[21] = molecular target: GalNAc(b1-4)GlcNAc(b1-2)Man(a1-3)[GalNAc(b1-4)GlcNAc(b1-2)Man(a1-6)]Man(b1-4)GlcNAc(b1-4)GlcNAc
Procedure, shortened: as §1

GalNAc(b1-6)GalNAc = molecular target: GalNAc(b1-6)GalNAc
Procedure, shortened: as §1

[22] = molecular target: GalNAc3S(b1-4)[Fuc(a1-3)]GlcNAc
Procedure, shortened: as §1

[23] = molecular target: GlcNAc(a1-4)Gal(b1-4)GlcNAc(b1-3)Gal(b1-4)Glc
Procedure, shortened: as §1

[24] = molecular target: GlcNAc(a1-6)Gal(b1-4)GlcNAc
Procedure, shortened: as §1

[25] = molecular target: GlcNAc(b1-2)Man(a1-3)[GlcNAc(b1-4)][GlcNAc(b1-2)Man(a1-6)]Man(b1-4)GlcNAc(b1-4)[Fuc(a1-6)]GlcNAc
Procedure, shortened: as §1

[26] = molecular target: GlcNAc(b1-2)[GlcNAc(b1-4)]Man(a1-3)[GlcNAc(b1-2)Man(a1-6)]Man(b1-4)GlcNAc(b1-4)GlcNAc
Procedure, shortened: as §1

B1: Langerin (Homo sapiens), Q9UJ71 (protein)
chain: STLNAQIPELKSDLEKASALNTKIRALQGSLENMSKLLKRQNDILQVVSQGWKYFKGNFYYFSLIPKTWYSAEQFCVSRNSHLTSVTSESEQEFLYKTAGGLIYWIGLTKAGMEGDWSWVDDTPFNKVQSARFWIPGEPNDAGNNEHCGNIKAPSLQAWNDAPCDITFLFICKRPYVPSEP
[1]
  glycan array binding signal (z-score): 0.215
[2]
  glycan array binding signal (z-score): -0.246
[3]
  glycan array binding signal (z-score): -0.237
[4]
  glycan array binding signal (z-score): -0.023
[5]
  glycan array binding signal (z-score): -0.321
[6]
  glycan array binding signal (z-score): 0.089
[7]
  glycan array binding signal (z-score): -0.27
[8]
  glycan array binding signal (z-score): -0.041
[9]
  glycan array binding signal (z-score): 1.92
[10]
  glycan array binding signal (z-score): -0.285
[11]
  glycan array binding signal (z-score): 0.041
[12]
  glycan array binding signal (z-score): 10.4
[13]
  glycan array binding signal (z-score): -0.042
[14]
  glycan array binding signal (z-score): -0.171
[15]
  glycan array binding signal (z-score): 5.7
[16]
  glycan array binding signal (z-score): 7.74
[17]
  glycan array binding signal (z-score): -0.085
[18]
  glycan array binding signal (z-score): -0.237
[19]
  glycan array binding signal (z-score): -0.351
[20]
  glycan array binding signal (z-score): -0.1
Gal3S4S(b1-4)GlcNAc
  glycan array binding signal (z-score): -0.333
Gal3S6S(b1-4)GlcNAc
  glycan array binding signal (z-score): -0.209
GalNAc(b1-3)Gal
  glycan array binding signal (z-score): -0.289
[21]
  glycan array binding signal (z-score): -0.176
GalNAc(b1-6)GalNAc
  glycan array binding signal (z-score): -0.255
[22]
  glycan array binding signal (z-score): 0.095
[23]
  glycan array binding signal (z-score): -0.192
[24]
  glycan array binding signal (z-score): -0.229
[25]
  glycan array binding signal (z-score): 1.18
[26]
  glycan array binding signal (z-score): 0.028
